In the assay the test system is LEGO organoid PT (PTEN-/-; TP53-/-). Nature of the assay: bioluminescence (viable cell) signal fold change after vs before treatment, normalised to DMSO (ratio); higher = more tumour cell growth / less inhibition. As to conditions: 10 µM; treatment time 6 days. How it is done: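 Luc2-labelled iPSC-derived glioblastoma-like organoids (LEGOs, genotypes PT = PTEN-/-;TP53-/-, PTCC = plus CDKN2A/B-/-, PTN = plus NF1-/-) were treated with 10 uM drug for 6 days (applied every other day) at 37 C. Bioluminescence imaging was done before treatment and 2 days after the last dose. BLI signals were normalised to the DMSO control on the same day and then to the pre-treatment signal (N=3).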
For `NNC(=O)c1ccncc1` [Isoniazid], the bioluminescence was 0.807. For `CN(C)CC(c1ccc(O)cc1)C1(O)CCCCC1` (stereo not given) [Desvenlafaxine] the value was 1.01; for `CN=C(NC#N)NCCSCc1nc[nH]c1C` [Cimetidine], 1.14. Under `C#CCN[C@@H]1CCc2ccccc21` [Rasagiline] stands 2.76; under `CNCCC(Oc1ccc(C(F)(F)F)cc1)c1ccccc1.Cl` (stereo not given) [Fluoxetine hydrochloride], 0.929. Consider `O.O.O.O.O.O.O.O=C1CN(/N=C/c2ccc(-c3ccc([N+](=O)[O-])cc3)o2)C(=O)[N-]1.O=C1CN(/N=C/c2ccc(-c3ccc([N+](=O)[O-])cc3)o2)C(=O)[N-]1.[Na+].[Na+]` [Dantrolene sodium hemiheptahydrate], for which the bioluminescence turned out to be 0.935. Turning to `Nc1nc2ccc(OC(F)(F)F)cc2s1` [Riluzole], the bioluminescence stood at 0.939.

For `C[C@@H](Oc1cc(-c2cnn(C3CCNCC3)c2)cnc1N)c1c(Cl)ccc(F)c1Cl` [Crizotinib], the bioluminescence was determined as 0.492. As for `C[C@]12C=CC(=O)C=C1CC[C@@H]1[C@@H]2[C@@H](O)C[C@@]2(C)[C@H]1CC[C@]2(O)C(=O)CO` [Prednisolone], the bioluminescence was found to be 0.904. Under `CC/C(=C(\c1ccccc1)c1ccc(OCCN(C)C)cc1)c1ccccc1` [Tamoxifen] stands 0.646; under `CSc1ccc2c(c1)N(CCC1CCCCN1C)c1ccccc1S2.Cl` (stereo not given) [Thioridazine hydrochloride], 0.68; under `Cl.N=C1CCCN1Cc1[nH]c(=O)[nH]c(=O)c1Cl` [Tipiracil hydrochloride], 0.741. Regarding `Cl.CNCC\C=C1\c2ccccc2CCc2ccccc12` [Nortriptyline hydrochloride], the bioluminescence is 0.795. For `CO[C@H]1C(=O)[C@]2(C)[C@@H](OC)C[C@H]3OC[C@@]3(OC(C)=O)[C@H]2[C@H](OC(=O)c2ccccc2)[C@]2(O)C[C@H](OC(=O)[C@H](O)[C@@H](NC(=O)OC(C)(C)C)c3ccccc3)C(C)=C1C2(C)C` [Cabazitaxel] the value was 1.15; for `C[C@]12CC[C@@H]3c4ccc(O)cc4CC[C@H]3[C@@H]1CC[C@@H]2O` [Estradiol], 0.389. For `C=CC(=O)N1CCC[C@@H](n2nc(-c3ccc(Oc4ccccc4)cc3)c3c(N)ncnc32)C1` [Ibrutinib] the value was 0.73; for `Nc1nc(=O)n([C@@H]2CS[C@H](CO)O2)cc1F` [Emtricitabine], 0.905. `CCC(=O)NCC[C@@H]1CCc2ccc3c(c21)CCO3` [Ramelteon]: the bioluminescence is 0.961. For the compound `CCOc1nc2cccc(C(=O)O)c2n1Cc1ccc(-c2ccccc2-c2nn[nH]n2)cc1` [Candesartan], the bioluminescence stood at 0.993.

`CCOc1nc2cccc(C(=O)OC(C)OC(=O)OC3CCCCC3)c2n1Cc1ccc(-c2ccccc2-c2nn[nH]n2)cc1` (stereo not given) [Candesartan Cilexetil]: the bioluminescence amounted to 1.14.

As for `Oc1c(I)cc(Cl)c2cccnc12` [Clioquinol], the bioluminescence is 0.859.

As for `FC(F)(F)c1ccc(CNc2ccc(Cc3c[nH]c4ncc(Cl)cc34)cn2)cn1` [Pexidartinib], the bioluminescence is 0.7. With `CCN(CC)CCNC(=O)c1cc(Cl)c(N)cc1OC` [5-Chloro-2-methoxyprocainamide], the bioluminescence came to 1.1.

For `C/C=C(/C)C(=O)O[C@H]1C(C)=C[C@]23C(=O)[C@@H](C=C(CO)[C@@H](O)[C@]12O)[C@H]1[C@@H](C[C@H]3C)C1(C)C` [Ingenol Mebutate], the bioluminescence amounted to 0.841.

For the compound `Nc1nc(Cl)nc2c1ncn2[C@H]1C[C@H](O)[C@@H](CO)O1` [Cladribine], the bioluminescence worked out at 1.81.

For the compound `NC(=O)c1cn(Cc2c(F)cccc2F)nn1` [Rufinamide], the bioluminescence stood at 0.54. For `CC(C)(C)c1cc(C(C)(C)C)c(NC(=O)c2c[nH]c3ccccc3c2=O)cc1O` [Ivacaftor] the value was 0.378; for `COc1cc(C(=O)NCc2ccc(OCCN(C)C)cc2)cc(OC)c1OC.Cl` [Trimethobenzamide hydrochloride], 1.11. Under `Cc1cn([C@H]2C=C[C@@H](CO)O2)c(=O)[nH]c1=O` [Stavudine] stands 3.29; under `CCCCCCCCCCC[C@@H](C[C@@H]1OC(=O)[C@H]1CCCCCC)OC(=O)[C@H](CC(C)C)NC=O` [Orlistat], 1.4; under `CC1(C)O[C@@H]2[C@@H](CO[C@@]3(COS(N)(=O)=O)OC(C)(C)O[C@@H]23)O1` [Topiramate], 1.02. Under `CC(C)NCC(O)COc1ccc(CC(N)=O)cc1` (stereo not given) [Atenolol] stands 1.39; under `O=C1Nc2ccc(Cl)cc2[C@@](C#CC2CC2)(C(F)(F)F)O1` [Efavirenz], 0.965.

`CN1C(=O)OC(C)(C)C1=O` [Trimethadione]: the bioluminescence worked out at 0.57.

With `C[C@@H]1C[C@H]2[C@@H]3CCC4=CC(=O)C=C[C@]4(C)[C@@]3(F)[C@@H](O)C[C@]2(C)[C@@]1(O)C(=O)CO` [Dexamethasone], the bioluminescence came out at 0.763.

As for `N[C@@H](CC(=O)O)C(=O)O` [L-Aspartic acid], the bioluminescence amounted to 0.844. On to `CC(C)NCC(O)COc1cccc2ccccc12.Cl` (stereo not given) [Propranolol hydrochloride], for which the bioluminescence came to 1.03. For `Cc1cc2c(s1)Nc1ccccc1N=C2N1CCN(C)CC1` [Olanzapine] the value was 1.17; for `CC(C)CN(C[C@@H](O)[C@H](Cc1ccccc1)NC(=O)O[C@H]1CCOC1)S(=O)(=O)c1ccc(N)cc1` [Amprenavir], 0.802. Turning to `COc1cc(Nc2c(C#N)cnc3cc(OCCCN4CCN(C)CC4)c(OC)cc23)c(Cl)cc1Cl` [Bosutinib], the bioluminescence was determined as 1.24.

Source of the values: the supplement of paper PMC10811239.
